# Source: PubChem (National Center for Advancing Translational Sciences (NCATS))
# Compounds with a hit are over-represented: about 7% of the library has one in this group of screens.
# PI5P4K alpha inh: blocks human PI5P4K alpha kinase activity | PI5P4Kalpha enzyme, ADP-Glo luminescence, 60 min; active compounds read low | max response, % | 330,000 tested, 1.2% active | AID 652105; active means max response of -50% or lower; inconclusive means between -30% and -50%; inactive means -30% or higher; further: value at the top dose of about 77 µM; on the % scale 0 is the no-effect control and ±100 the full control effect
#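 Quantitative HTS of the MLSMR library against PI5P4Kalpha with substrate. ATP added last at 5 microM final; room temperature, 60 minutes. Remaining ATP depleted, ADP converted and read as luminescence.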
# BAZ2B block: blocks human BAZ2B; AlphaScreen BAZ2B-H3K14Ac peptide displacement; Potency, µM (doses to about 114 µM), inactives show top-dose activity change, negative = inhibition, most hits filed as inhibitors; 360,000 tested, 4.4% active; further: potency means the concentration at half of the fitted maximal effect; on the % scale 0 is the no-effect control and ±100 the full control effect; nearly all actives have a fitted effect of over 60% in size
#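 BAZ2B 50 nM plus b-H3(5-23)K14Ac 50 nM, PBS pH 7.4/0.01% Tween-20, 30 min RT; compound added (max 110 uM), 30 min RT; streptavidin donor/Ni-chelate acceptor beads 10 ug/mL final, 20 min dark; AlphaScreen read.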
# JMJD2A Tudor: inhibitors of human JMJD2A Tudor domain; 390,000 tested, 4.4% active; O75164; Potency, µM (highest dose often 114 µM), for the others: at the top dose activity change, negative = inhibition, most hits filed as inhibitors; AlphaScreen JMJD2A-Tudor / H3K4me3 peptide binding; further: potency means the concentration at half of the fitted maximal effect; on the % scale 0 is the no-effect control and ±100 the full control effect; nearly all actives have a fitted effect of over 50% in size
# GCN5L2 inh: inhibitors of human GCN5L2 histone acetyltransferase | GCN5L2 HAT assay, ThioGlo1 CoA-SH fluorescence | 390,000 tested, 0.21% active | AID 504327 | Potency, µM (top dose mostly 58.9 µM), for inactives: at the top dose activity change, negative = inhibition, most hits filed as inhibitors; further: potency means the concentration at half of the fitted maximal effect; on the % scale 0 is the no-effect control and ±100 the full control effect
# Target sequence (Q92830 whole entry, looked up): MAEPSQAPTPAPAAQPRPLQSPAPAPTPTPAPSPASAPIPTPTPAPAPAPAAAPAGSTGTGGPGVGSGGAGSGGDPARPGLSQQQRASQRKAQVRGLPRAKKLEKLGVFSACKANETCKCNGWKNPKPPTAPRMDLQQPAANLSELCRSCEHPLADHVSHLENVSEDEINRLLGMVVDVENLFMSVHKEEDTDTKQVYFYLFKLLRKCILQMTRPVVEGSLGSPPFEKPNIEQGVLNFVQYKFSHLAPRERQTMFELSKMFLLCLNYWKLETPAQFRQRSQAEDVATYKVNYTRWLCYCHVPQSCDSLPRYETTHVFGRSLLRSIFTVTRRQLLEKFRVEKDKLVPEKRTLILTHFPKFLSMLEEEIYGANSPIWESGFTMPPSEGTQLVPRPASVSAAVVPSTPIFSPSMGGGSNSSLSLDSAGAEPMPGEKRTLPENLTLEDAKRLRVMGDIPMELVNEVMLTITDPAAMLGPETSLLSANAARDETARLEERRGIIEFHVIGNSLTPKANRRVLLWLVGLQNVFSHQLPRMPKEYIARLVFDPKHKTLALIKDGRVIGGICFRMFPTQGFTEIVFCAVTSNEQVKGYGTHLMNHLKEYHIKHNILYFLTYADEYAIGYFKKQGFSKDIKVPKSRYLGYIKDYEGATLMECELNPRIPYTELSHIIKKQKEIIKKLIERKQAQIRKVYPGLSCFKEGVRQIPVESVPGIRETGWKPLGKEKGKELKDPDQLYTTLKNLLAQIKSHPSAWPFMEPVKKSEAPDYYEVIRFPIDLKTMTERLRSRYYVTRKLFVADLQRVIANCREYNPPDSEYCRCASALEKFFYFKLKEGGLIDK
#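 Enzyme at 20nM final was mixed with library compounds for 15 min at room temperature. Peptide H3(1-25) at 75uM, acetyl-CoA at 70uM and ThioGlo1 at 50uM were then added. Plates were read immediately and after 20 min (Ex340nm/Em540nm).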
# PLK1 PBD inh: PLK1 (human) polo-box domain binding inhibition. AID 720504. Plk1 PBD binding of FITC phosphopeptide, fluorescence polarization. 360,000 tested, 2.8% active. Potency, µM, without a hit: max response, negative = inhibition, usual class: inhibitors; further: potency means the concentration at half of the fitted maximal effect; series mostly up to about 57 µM; on the % scale 0 is the no-effect control and ±100 the full control effect; nearly all actives have a fitted effect of over 65% in size
# HP1b chromo inh: HP1-beta chromodomain-methylated histone interaction inhibition | AID 540317 | 390,000 tested, 0.56% active | AlphaScreen HP1-beta / biotin-H3K9me3 peptide binding | Potency, µM (series often up to 114 µM), without a hit: at the top dose activity change, negative = inhibition, hits mostly inhibitors; further: potency means the concentration at half of the fitted maximal effect; nearly all actives have a fitted effect of over 70% in size
#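 AlphaScreen: HP1-beta (50 nM) preformed 30 min with biotin-H3(1-18)K9me3 peptide (50 nM) in PBS pH 7.4, 0.01% Tween-20. Compound added for 30 min at RT, then streptavidin donor/nickel chelate acceptor beads (10 ug/mL) for 30 min.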
# Numbers without * were called inactive; ? = inconclusive; . = no result shown; ! = not active in a repeat; [ ] = another dose, or the depositor's remark. Unless noted, the call rests on the fitted dose curve; in most records, active means well fitted curve in the direction sought with a large enough effect; inconclusive means small, poorly fitted or top-dose-only effect, or another doubt; inactive means no such curve, though single readings can be large; an effect the other way counts as inactive or inconclusive.
SMILES,PI5P4K alpha inh,BAZ2B block,JMJD2A Tudor,GCN5L2 inh,PLK1 PBD inh,HP1b chromo inh
CN=c1scc(-c2ccccc2F)n1/N=C(\C)c1cccnc1,-1.6,35.5µM*,15.8µM*,5.8%,-7.2%,?
O=C(C1CCCN(S(=O)(=O)c2cccc3nsnc23)C1)N1CCN(c2ccccc2F)CC1 (centres undefined),.,.,?,-3.1%,.,2.7%
Cc1cc(Cl)c(OCCCNCc2ccccc2)c(Br)c1,0.5,?,?,-3.0%,-7.4%,-19.9%
COc1ccc(C2NN=C(c3ccc(C)cc3)S2)cc1OC (centres undefined),-5.0,-4.7%,-4.2%,-14.1%,23.8µM*,23.4%
O=C(NN1C(=O)/C(=C/c2ccc(O)cc2)SC1=S)c1ccccc1O,?,39.8µM*,50.1µM*,-1.3%,77.2%,?
Cc1ccc(/C(O)=C2/C(=O)C(=O)N(CCCn3ccnc3)C2c2cccnc2)cc1 (centres undefined),1.5,.,-2.5%,.,-1.8%,22.2%
O=C(O)CCn1c(=O)c2cccn2c2cccnc21,.,-0.2%,-18.5%,-4.4%,.,7.6%
COC(=O)c1c(-c2cccs2)csc1NC(=O)c1cc(OC)c(OC)c(OC)c1,.,?,89.1µM*,25.1µM*,.,?
COc1ccccc1/C=C/CN1CCN(c2ccccc2)CC1,.,50.1µM*,22.4µM*,-6.2%,0.2%,?
CCOc1ccccc1NC(=O)Cn1c(=O)n(-c2ccccc2)c(=O)c2c1c1cc(C)ccc1n2C,.,-2.7%,-2.8%,-1.4%,.,40.3%
COCCN(Cc1nc(C(c2ccccc2)c2ccccc2)no1)C(C)C,-0.2,10.1%,21.2%,-4.9%,-1.4%,68.8%
COCCn1c(C)cc(C2=NNC(=Nc3ccc(Cl)cc3Cl)SC2)c1C,.,-36.0%,-34.0%,-4.9%,-9.6%,-17.8%
CCOC(=O)/C(N=Nc1c(C)n(C)n(-c2ccccc2)c1=O)=C(\C)O,-2.3,0.9%,14.2%[57.1 µM],-6.0%,-1.3%,47.9%
Cc1ccc(NC(=O)COC(=O)C2CCC2)cc1S(=O)(=O)N1CCOCC1,3.4,.,-3.5%,-1.6%,-0.1%,39.4%
O=C(Nc1ccc(/C=C/c2nc3ccccc3o2)cc1)c1ccc(F)cc1,-13.7,-2.7%,-10.2%,0.0%,-2.8%,27.0%
Cc1ccccc1C(=O)NNC(=S)NC(=O)c1cccnc1,-15.5,-3.1%,-27.3%,-4.4%,-15.9%,-2.5%
Cc1ccc(/C=N/n2c(-c3ccc(Cl)cc3)n[nH]c2=S)s1,-1.8,0.6%,?,-7.9%,?,21.9%
CC(C)C(CCNC(=O)CC(Cc1ccccc1)c1ccco1)c1ccco1 (centres undefined),.,50.1µM*,?,?,-17.2%,0.1%
O=C(COC(=O)COc1ccc(Cl)cc1)NCc1ccc2c(c1)OCO2,2.2,.,2.8%,-2.7%,0.5%,7.9%[57 µM]
OCC(O)COc1cccc2ccccc12 (centres undefined),.,.,.,-1.2%,.,.
O=C(O)C1Nc2c(O)cccc2C2C=CCC12 (centres undefined),-81.3*,1.58µM*,2.51µM*,-1.8%,26.7µM*,28.2µM*
COc1ccc(C2=C(C)C(N3CCC(C(=O)NCc4ccc(C)o4)CC3)=NS2(=O)=O)cc1,.,-17.6%,-21.0%,-9.2%,.,56.4%
CCN(C(=O)Cn1c(=O)oc2cc(S(=O)(=O)N3CCCC3)ccc21)c1cccc(C)c1,.,1.9%,-11.1%,-10.8%,.,39.5%
CCOc1ccc(C(=O)c2cn(CC(=O)Nc3cc(OC)cc(OC)c3)c3ccc(F)cc3c2=O)cc1,.,89.1µM*,-33.4%,-12.9%,.,25.8%
CCCOC(=O)Nc1nc2ccccc2o1,0.2,79.4µM*,?,1.4%,4.1%,9.7%
SMILES,PI5P4K alpha inh,BAZ2B block,JMJD2A Tudor,GCN5L2 inh,PLK1 PBD inh,HP1b chromo inh
CCN(CC)S(=O)(=O)c1cccc(-c2n[nH]c(=S)n2C)c1,-18.2,-18.8%,17.8µM*,-2.9%,-14.6%,?
CCOC(=O)c1ccc(OS(=O)(=O)c2ccccc2)c(OC)c1,-3.4,64.6%,89.1µM*,-6.1%,26.7µM*,69.4%
Cc1ccccc1NC(=S)c1nc2ccccc2[nH]1,-2.4,11.2µM*,?,-4.8%,-0.9%,1.9%
O=C(CCN1C(=O)c2ccccc2C1=O)Nc1ccc(S(=O)(=O)N2CCOCC2)cc1,.,-21.6%,?,1.0%,23.8µM*,-18.0%
COc1ccc(CC(=O)NNS(=O)(=O)c2ccccc2[N+](=O)[O-])cc1,7.6,-1.6%,-19.4%,-5.3%,-3.5%,-6.3%
Cc1cc(NC(=O)CSc2nc(-c3cccnc3)ccc2C#N)no1,5.5,4.0%,-18.3%[11.4 µM],-5.7%,-22.7%,55.4%
CC(=O)c1ccc(N2CCN(C3CCC(C(C)(C)C)CC3)CC2)cc1 (centres undefined),14.1,1.9%,-6.1%,2.1%,-3.2%,13.7%
COc1ccc(/C=N/n2c(-c3n[nH]c4c3CCC4)n[nH]c2=S)cc1,-14.3,-21.4%,10µM*,-1.8%,-17.9%,-17.4%
CCc1nc2c(OCc3ccccc3C)cccn2c1N(C)C(=O)C(C)C,4.9,.,.,.,-17.2%,.
CC(C)N(C(=O)CSc1nnc(C2CC2)n1C1CC1)c1ccccc1,-1.4,-7.8%,-11.5%,-2.2%,2.0%,13.5%
CCCOc1cccc(-c2nn(-c3ccccc3)cc2/C=C(\C#N)C(=O)NCCCn2ccnc2)c1,16.1,?,44.7µM*,-7.8%,-10.0%,?
CCCCCN(C(=O)COC(=O)c1ccc(C)cc1)c1c(N)n(CCCC)c(=O)[nH]c1=O,-1.7,-4.5%,-15.5%,1.9%,1.3%,38.7%
COC(=O)[C@]12CCCCC=C1N(CCc1ccc(OC)c(OC)c1)C(=O)[C@H](CC(=O)NCc1cccs1)C2,-3.4,.,.,.,1.2%,.
O=C(CN1C(=O)C2(SCC(=O)N2c2cccc(F)c2)c2ccccc21)NCCc1ccccc1 (centres undefined),.,-6.8%[57.1 µM],-3.2%,12.0%,.,27.1%
Cc1ccc(C(=O)NNC(=S)NC(=O)COc2ccccc2)cc1,.,11.4%,12.6µM*,-3.5%,26.7µM*,-23.8%
COc1ccc(/C=N/S(=O)(=O)c2cccs2)cc1,-3.6,4.8%,10.5%,-3.2%,-4.9%,16.4%
